Results published in PubChem BioAssay (Tox21).
Inconclusive results are not listed. Calls of active or inactive are those of the source. The call rests on the fitted dose curve; in most records, active means well fitted curve in the direction sought with a large enough effect in the repeat runs; inconclusive means weak or mixed curves; inactive means no such curve, though single readings can be large; an effect the other way counts as inactive or inconclusive.

Columns and labels:
[1] = Human pregnane X receptor (PXR) small molecule agonists, qHTS cell viability counter screen (AID 1346977); further: nearly all actives have a fitted effect of over 50% in size
Procedure, shortened: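 Cytotoxicity counter screen run in the same wells as the PXR luciferase assay, using PXR-Luc HepG2 cells in charcoal-stripped serum medium. Viability: CellTiter-Fluor fluorescence after 24hr compound treatment.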

[2] = Caspase-3/7 induction in HepG2 cells by small molecules, qHTS assay (AID 1346978); further: nearly all actives have a fitted effect of over 15% in size
Procedure, shortened: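 Wild-type HepG2 cells (2,000/well) were settled 5 h at 37 C, 5% CO2, then exposed to compounds in DMSO for 17 h. Caspase-3/7 activity was read by luminescence 30 min after adding Caspase-Glo 3/7 reagent at room temperature.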

[3] = Caspase-3/7 induction in CHO-K1 cells by small molecules, qHTS cell viability counter screen (AID 1346979); further: nearly all actives have a fitted effect of over 35% in size
Procedure, shortened: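 Cytotoxicity counter screen run in parallel with the caspase-3/7 assay: CHO-K1 cells, 16hr compound treatment at 37C, then CellTiter-Fluor for 1hr before fluorescence reading.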

[4] = Caspase-3/7 induction in CHO-K1 cells by small molecules, qHTS assay (AID 1346980); further: nearly all actives have a fitted effect of over 15% in size
Procedure, shortened: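 Wild-type cells were seeded at 1,500 per well and settled 5 hr at 37 C, 5% CO2, then exposed to DMSO-dissolved compounds for 17 hr. Caspase-Glo 3/7 reagent was added, and luminescence was read after 30min at room temperature.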

[5] = Caspase-3/7 induction in HepG2 cells by small molecules, qHTS cell viability counter screen (AID 1346981); further: series mostly up to about 92 µM; nearly all actives have a fitted effect of over 30% in size
Procedure, shortened: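 In this quantitative HTS counter screen, compounds delivered in DMSO were left on unmodified HepG2 cells for 16 hr at 37 C. Viability was then determined fluorometrically with CellTiter-Fluor, in parallel with caspase-3/7 induction in the same wells.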

[6] = molecular target: Nuclear receptor subfamily 1 group I member 2 (Homo sapiens) (UniProt O75469); assay: Human pregnane X receptor (PXR) small molecule agonists, qHTS assay (AID 1346982); further: nearly all actives have a fitted effect of over 35% in size; further: potency means the concentration at half of the fitted maximal effect
Procedure, shortened: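 Reporter HepG2 cells expressing PXR-Luc are cultured in charcoal-stripped FBS (5%), treated with compounds for 24 hr at 37 C, and assayed by ONE-Glo luminescence after 30 min at room temperature.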

[7] = molecular target: Cytochrome P450 2D6 (Homo sapiens) (UniProt P10635); assay: Cytochrome P450 Family 2 Subfamily D Member 6 (CYP2D6) small molecule antagonists: luciferase reporter qHTS assay (AID 1671196); further: nearly all actives have a fitted effect of over 50% in size; further: potency means the concentration at half of the fitted maximal effect
Procedure, shortened: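 Test chemicals meet CYP2D6 plus proluciferin substrate (10 min, RT); NADPH regenerating solution then drives turnover for 1 h. Detection reagent halts the reaction; luminescence measured after 20 min.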

[8] = molecular target: Cytochrome P450 2C19 (Homo sapiens) (UniProt P33261); assay: Cytochrome P450 Family 2 Subfamily C Member 19 (CYP2C19) small molecule antagonists: luciferase reporter qHTS assay (AID 1671197); further: series mostly up to about 120 µM; nearly all actives have a fitted effect of over 65% in size
Procedure, shortened: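 Quantitative high-throughput screen of the Tox21 library using CYP2C19 with proluciferin substrate. Reaction: NADPH regeneration, 37C, 1 h, after 10 min compound preincubation at room temperature. Readout: luminescence.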

[9] = molecular target: Cytochrome P450 2C9 (Homo sapiens) (UniProt P11712); assay: Cytochrome P450 Family 2 Subfamily C Member 9 (CYP2C9) small molecule antagonists: luciferase reporter qHTS assay (AID 1671198); further: nearly all actives have a fitted effect of over 50% in size; further: potency means the concentration at half of the fitted maximal effect
Procedure, shortened: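 CYP2C9 activity was measured with a P450-Glo proluciferin substrate. Enzyme–substrate mix was held with compound for 10 min at room temperature, then NADPH regeneration solution was added for 1 h at 37C. Luciferin product was read as luminescence.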

[10] = molecular target: Cytochrome P450 1A2 (Homo sapiens) (UniProt P05177); assay: Cytochrome P450 Family 1 Subfamily A Member 2 (CYP1A2) small molecule antagonists: luciferase reporter qHTS assay (AID 1671199); further: nearly all actives have a fitted effect of over 50% in size; further: potency means the concentration at half of the fitted maximal effect
Procedure, shortened: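 Steps: enzyme-substrate mix dispensed; test compounds and furafylline control pinned in; 10 min room temperature; NADPH regeneration solution added, 1 h; reaction stopped with luciferin detection reagent; luminescence read after 20 min.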

[11] = molecular target: Voltage-gated inwardly rectifying potassium channel KCNH2 (Homo sapiens) (UniProt Q12809); assay: Human Ether-a-go-go-Related Gene (hERG) channel small molecule antagonists: fluorescence cell-based qHTS assay (AID 1671200)
Procedure, shortened: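 Fluorescence at 540 nm emission (480 nm excitation) was recorded kinetically for 2 min at 1-second intervals once the thallium-containing stimulus reached cells previously loaded with FluxOR II dye.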

[12] = molecular target: Cytochrome P450 3A4 (Homo sapiens) (UniProt P08684); assay: Cytochrome P450 Family 3 Subfamily A Member 4 (CYP3A4) small molecule antagonists: luciferase reporter qHTS assay (AID 1671201)
Procedure, shortened: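 qHTS, 1536-well. CYP3A4 + proluciferin substrate, cpd 10 min RT → NADPH regen 1 h RT → detection reagent 20 min → luminescence (RLU). Ketoconazole positive control.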

[13] = molecular target: Nuclear receptor subfamily 1 group I member 2 (Homo sapiens) (UniProt O75469); assay: CYP3A4 induction through human pregnane X receptor (PXR) by small molecules, qHTS assay (AID 1346984); further: nearly all actives have a fitted effect of over 40% in size
Procedure, shortened: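 Induction measured in HepG2-based DPX-2 cells co-expressing human PXR and a CYP3A4 promoter-driven luciferase. After a 24-hour compound exposure, cells received CYP3A4 luciferin substrate at 3uM final for 3 hours, and light output was then recorded.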

Measured: Potency

Sequence of Cytochrome P450 2C9 (Homo sapiens) (P11712 whole entry, looked up): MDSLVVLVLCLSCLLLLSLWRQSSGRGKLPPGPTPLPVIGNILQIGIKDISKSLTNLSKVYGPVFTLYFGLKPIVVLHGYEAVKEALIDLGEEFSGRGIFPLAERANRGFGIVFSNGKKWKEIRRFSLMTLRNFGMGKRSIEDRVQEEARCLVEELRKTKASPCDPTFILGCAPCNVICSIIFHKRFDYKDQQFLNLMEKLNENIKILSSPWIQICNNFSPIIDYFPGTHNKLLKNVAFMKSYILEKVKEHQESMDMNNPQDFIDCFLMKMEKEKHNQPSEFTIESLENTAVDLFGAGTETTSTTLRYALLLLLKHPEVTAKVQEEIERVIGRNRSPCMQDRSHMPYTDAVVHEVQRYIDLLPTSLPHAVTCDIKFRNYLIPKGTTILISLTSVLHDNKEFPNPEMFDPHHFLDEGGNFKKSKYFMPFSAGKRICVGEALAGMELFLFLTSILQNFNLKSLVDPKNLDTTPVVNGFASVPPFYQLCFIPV
Sequence of Cytochrome P450 1A2 (Homo sapiens) (P05177 whole entry, looked up): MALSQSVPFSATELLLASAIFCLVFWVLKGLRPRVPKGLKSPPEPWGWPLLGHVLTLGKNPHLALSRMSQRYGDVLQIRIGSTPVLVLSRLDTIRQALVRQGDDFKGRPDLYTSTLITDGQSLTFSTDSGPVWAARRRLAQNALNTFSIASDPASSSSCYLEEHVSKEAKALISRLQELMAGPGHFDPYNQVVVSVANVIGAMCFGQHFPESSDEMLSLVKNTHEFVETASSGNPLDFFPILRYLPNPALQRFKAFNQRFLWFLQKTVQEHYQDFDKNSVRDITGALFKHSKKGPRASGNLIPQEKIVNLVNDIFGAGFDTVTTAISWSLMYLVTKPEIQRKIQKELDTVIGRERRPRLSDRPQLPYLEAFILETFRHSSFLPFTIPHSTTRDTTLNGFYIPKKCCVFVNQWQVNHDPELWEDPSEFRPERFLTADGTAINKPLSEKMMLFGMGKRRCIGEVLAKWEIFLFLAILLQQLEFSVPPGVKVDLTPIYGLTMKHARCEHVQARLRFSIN
Sequence of Cytochrome P450 2C19 (Homo sapiens) (P33261 whole entry, looked up): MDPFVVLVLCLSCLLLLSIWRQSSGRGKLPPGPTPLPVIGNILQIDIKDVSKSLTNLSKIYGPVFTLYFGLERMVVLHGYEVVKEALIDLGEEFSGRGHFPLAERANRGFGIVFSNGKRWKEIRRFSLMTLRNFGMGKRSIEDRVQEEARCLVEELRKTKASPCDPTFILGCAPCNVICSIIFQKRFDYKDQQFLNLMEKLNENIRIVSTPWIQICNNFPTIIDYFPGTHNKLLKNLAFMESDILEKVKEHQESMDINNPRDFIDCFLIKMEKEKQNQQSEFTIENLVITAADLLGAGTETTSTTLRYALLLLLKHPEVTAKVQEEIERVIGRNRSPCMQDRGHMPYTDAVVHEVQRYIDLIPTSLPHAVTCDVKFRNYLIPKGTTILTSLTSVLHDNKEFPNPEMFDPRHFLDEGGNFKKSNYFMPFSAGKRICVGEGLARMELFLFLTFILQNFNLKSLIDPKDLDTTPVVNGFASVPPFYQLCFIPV
Sequence of Voltage-gated inwardly rectifying potassium channel KCNH2 (Homo sapiens) (Q12809 whole entry, looked up): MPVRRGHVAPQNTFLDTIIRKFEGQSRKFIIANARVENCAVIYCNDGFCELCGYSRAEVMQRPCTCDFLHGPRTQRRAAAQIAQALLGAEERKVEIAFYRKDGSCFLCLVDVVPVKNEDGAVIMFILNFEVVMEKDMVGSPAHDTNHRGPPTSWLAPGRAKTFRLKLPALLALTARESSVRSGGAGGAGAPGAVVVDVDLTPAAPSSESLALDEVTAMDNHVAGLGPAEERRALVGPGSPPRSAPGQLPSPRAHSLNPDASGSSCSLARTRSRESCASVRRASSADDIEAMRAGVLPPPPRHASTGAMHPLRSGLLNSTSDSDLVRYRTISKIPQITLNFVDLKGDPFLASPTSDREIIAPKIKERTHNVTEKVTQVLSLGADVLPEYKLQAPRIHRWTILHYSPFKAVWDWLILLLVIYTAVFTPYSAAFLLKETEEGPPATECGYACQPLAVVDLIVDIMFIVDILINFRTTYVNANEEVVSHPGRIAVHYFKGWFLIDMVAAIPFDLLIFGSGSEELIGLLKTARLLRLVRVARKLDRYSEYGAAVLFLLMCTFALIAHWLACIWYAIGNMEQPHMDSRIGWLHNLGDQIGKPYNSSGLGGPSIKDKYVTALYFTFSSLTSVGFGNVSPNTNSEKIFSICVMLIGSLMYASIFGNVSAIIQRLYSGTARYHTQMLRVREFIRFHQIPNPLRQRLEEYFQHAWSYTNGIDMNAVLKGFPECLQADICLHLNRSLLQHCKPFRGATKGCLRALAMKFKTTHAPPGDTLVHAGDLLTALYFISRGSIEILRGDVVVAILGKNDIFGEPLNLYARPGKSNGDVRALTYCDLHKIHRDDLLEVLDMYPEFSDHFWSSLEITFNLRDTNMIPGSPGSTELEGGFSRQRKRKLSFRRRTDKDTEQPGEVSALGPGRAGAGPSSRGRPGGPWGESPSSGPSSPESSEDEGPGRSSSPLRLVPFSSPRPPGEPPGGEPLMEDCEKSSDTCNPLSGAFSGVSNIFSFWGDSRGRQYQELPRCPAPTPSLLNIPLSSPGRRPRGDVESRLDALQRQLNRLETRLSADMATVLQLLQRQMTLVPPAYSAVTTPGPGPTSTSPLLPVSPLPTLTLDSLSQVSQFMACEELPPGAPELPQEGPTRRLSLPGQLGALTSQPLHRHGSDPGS
Sequence of Cytochrome P450 3A4 (Homo sapiens) (P08684 whole entry, looked up): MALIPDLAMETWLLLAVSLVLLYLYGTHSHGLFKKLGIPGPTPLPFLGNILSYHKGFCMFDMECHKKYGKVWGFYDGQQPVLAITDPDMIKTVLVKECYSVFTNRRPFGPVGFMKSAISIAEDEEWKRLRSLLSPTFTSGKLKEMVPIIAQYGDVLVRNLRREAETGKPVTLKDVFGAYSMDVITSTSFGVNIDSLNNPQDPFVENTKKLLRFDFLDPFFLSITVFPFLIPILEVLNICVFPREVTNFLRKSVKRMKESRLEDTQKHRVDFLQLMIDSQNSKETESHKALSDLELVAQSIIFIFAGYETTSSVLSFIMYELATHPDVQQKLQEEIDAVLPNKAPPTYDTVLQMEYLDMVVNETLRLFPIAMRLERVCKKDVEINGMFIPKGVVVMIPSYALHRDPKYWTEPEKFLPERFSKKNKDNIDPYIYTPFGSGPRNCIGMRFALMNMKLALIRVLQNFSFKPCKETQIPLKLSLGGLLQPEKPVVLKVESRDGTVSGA
Sequence of Nuclear receptor subfamily 1 group I member 2 (Homo sapiens) (O75469 whole entry, looked up): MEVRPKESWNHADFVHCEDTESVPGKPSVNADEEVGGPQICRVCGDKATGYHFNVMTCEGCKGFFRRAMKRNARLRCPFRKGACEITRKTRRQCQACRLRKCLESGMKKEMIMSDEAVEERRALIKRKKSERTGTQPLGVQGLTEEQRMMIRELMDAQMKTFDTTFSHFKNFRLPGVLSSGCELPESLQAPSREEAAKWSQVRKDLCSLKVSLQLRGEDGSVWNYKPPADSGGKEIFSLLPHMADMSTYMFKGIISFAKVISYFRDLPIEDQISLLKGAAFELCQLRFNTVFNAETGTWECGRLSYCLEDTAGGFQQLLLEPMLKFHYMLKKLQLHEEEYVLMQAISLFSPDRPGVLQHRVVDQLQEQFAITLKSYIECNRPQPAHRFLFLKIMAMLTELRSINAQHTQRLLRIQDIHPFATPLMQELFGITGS
Sequence of Cytochrome P450 2D6 (Homo sapiens) (P10635 whole entry, looked up): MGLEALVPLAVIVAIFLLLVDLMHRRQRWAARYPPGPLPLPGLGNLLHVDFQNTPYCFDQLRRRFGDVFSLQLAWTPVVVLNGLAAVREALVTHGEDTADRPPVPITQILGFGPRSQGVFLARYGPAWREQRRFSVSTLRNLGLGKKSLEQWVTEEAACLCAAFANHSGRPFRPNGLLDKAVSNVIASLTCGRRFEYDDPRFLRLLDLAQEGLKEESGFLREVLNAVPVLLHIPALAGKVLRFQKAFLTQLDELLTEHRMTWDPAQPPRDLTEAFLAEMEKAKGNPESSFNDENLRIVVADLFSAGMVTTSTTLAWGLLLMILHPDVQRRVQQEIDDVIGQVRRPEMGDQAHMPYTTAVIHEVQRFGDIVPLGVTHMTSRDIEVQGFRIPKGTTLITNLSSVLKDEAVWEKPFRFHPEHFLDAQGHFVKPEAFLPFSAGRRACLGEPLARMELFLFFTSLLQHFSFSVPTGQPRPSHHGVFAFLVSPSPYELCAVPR

C=CCCC(=O)O
not listed: [13]
inactive: all other assays above

CCOc1c(N2CCOCC2)cnn(C)c1=O
not listed: [12] | [13]
inactive: all other assays above

CCO[Si](OCC)(OCC)c1ccccc1
not listed: [12] | [13]
inactive: all other assays above

CC1(C)OC[C@@H](COC(=O)CCc2ccc(OC[C@@H](O)CNCCNC(=O)N3CCOCC3)cc2)O1
not listed: [13]
inactive: all other assays above

CCC(C(=O)NC(=O)NC(C)=O)c1ccccc1 (centres undefined)
not listed: [13]
inactive: all other assays above

[Ca+2]
active: [7] 35.6 µM
not listed: [13]
inactive: all other assays above

C1CCC2(CCCCO2)OC1
not listed: [13]
inactive: all other assays above

CC(C)[C@H]1CC[C@@H](C)CC1=O
not listed: [13]
inactive: all other assays above

CC(C)(C)c1ccc(-c2ccc(C(C)(C)C)cc2)cc1
not listed: [13]
inactive: all other assays above

CC1=CC(=O)[C@H]2C[C@@H]1C2(C)C
not listed: [13]
inactive: all other assays above

CC(=O)OCC(=O)[C@@]1(O)[C@H](C)C[C@H]2[C@@H]3CCC4=CC(=O)C=C[C@]4(C)[C@@]3(F)[C@@H](O)C[C@@]21C
not listed: [9] | [12]
inactive: all other assays above

NC(CCC(=O)O)C(=O)O (centres undefined)
active: [7] 31 µM
not listed: [12] | [13]
inactive: all other assays above

CCCCc1ccc2c(n1)[C@@H](c1ccc(OC)cc1C[C@H](C)C(=O)O)[C@H](C(=O)O)[C@H]2c1ccc2c(c1)OCO2
active: [7] 71 µM | [9] 35.6 µM
not listed: [13]
inactive: all other assays above

CC(C)c1ccc2ncccc2c1
active: [10] 63.3 µM
not listed: [12] | [13]
inactive: all other assays above

CNCCO
not listed: [13]
inactive: all other assays above

CC(CO)(CO)[N+](=O)[O-]
not listed: [13]
inactive: all other assays above

CN(C)CCN(C)CCN(C)C
active: [6] 29.6 µM
not listed: [13]
inactive: all other assays above

CCOC(=O)CCC(=O)OCC
active: [9] 35.6 µM
not listed: [13]
inactive: all other assays above

CCCCOC(=O)CCC(C)=O
not listed: [12] | [13]
inactive: all other assays above

CN1C(C)(C)CC(O)CC1(C)C
not listed: [13]
inactive: all other assays above
